Shiga toxin inh – inhibitors of Shiga toxin in Vero cells; Vero cells, Shiga toxin protein synthesis inhibition reporter; 290,000 compounds, 9.2% hits; inhibition, % at 38.7 µM; in the data active means inhibition mostly above about 28%, no sharp cut-off; inactive means mostly below about 43%; further: 0% is about no effect
Pf growth 96h – P. falciparum growth inhibition at 96 hour, primary screen for plastid delayed-death inhibitors | P. falciparum luciferase reporter growth, 96 h | AID 504834 | 320,000 compounds, 6.9% hits | Potency, µM (highest dose often 28.7 µM), without a hit: at the top dose activity change, negative = inhibition, hits mostly inhibitors; further: potency means the concentration at half of the fitted maximal effect; on the % scale 0 is the no-effect control and ±100 the full control effect
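Compounds incubated with erythrocytes infected by luciferase-expressing P. falciparum (2% hematocrit, 0.05% parasitemia final) for 96 hours, 37 C in 5% CO2. Growth inhibition scored as decreased luciferase luminescence.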
CHX counter – affects cycloheximide protein synthesis inhibition readout, counter-screen. 300,000 compounds, 12% hits. AID 2314. cell reporter, cycloheximide protein synthesis inhibition counterscreen. max response, %; in the data active means max response mostly above about 13%, no sharp cut-off; inactive means mostly below about 14%; further: read at 38.3 µM for the half of the compounds with a filed dose; 0% is about no effect
NS1 function inh – blocks influenza NS1 protein function | Potency, µM (titrated, usually from 46.1 µM), for the others: top-dose activity, positive = more growth | 270,000 compounds, 0.4% hits; calls by dose curve; further: potency means the concentration at half of the fitted maximal effect; actives are rising curves; nearly all actives have a fitted effect of over 50% in size
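Read-out: OD600 growth recovery of NS1-expressing budding yeast. Cells grown overnight at 30C in -URA glucose medium, washed, resuspended and diluted 1:100 in 2% galactose assay medium, pH 6.0. Same strain lacking NS1 served as positive control.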
Pf growth 48h – inhibits P. falciparum growth in the first generation, 48 h | P. falciparum luciferase growth in erythrocytes, 48 h | Potency, µM (top dose mostly 28.7 µM), inactives show top-dose activity change, negative = inhibition, most hits filed as inhibitors | 310,000 compounds, 5.9% hits | AID 504832; further: potency means the concentration at half of the fitted maximal effect; on the % scale 0 is the no-effect control and ±100 the full control effect
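Cell-based growth assay: transgenic P. falciparum expressing firefly luciferase, cultured in red cells within RPMI 1640 containing 0.5% w/v Albumax, 24 mM bicarbonate and gentamycin. A drop in luciferase activity indicates inhibition.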
* = called active by the depositor. Hits are enriched below; roughly 21% of the tested compounds scored in any of these assays. Unless noted, the call rests on the fitted dose curve; in most records, active means well fitted inhibition curve with a large enough effect; inconclusive means small, poorly fitted or top-dose-only effect, or another doubt; inactive means no such curve, though single readings can be large or run the other way.

`O=C(COc1ccccc1F)Nc1cc(S(=O)(=O)N2CCOCC2)ccc1N1CCOCC1` gave Shiga toxin inh -12, Pf growth 96h inconclusive, CHX counter -3 and Pf growth 48h 12µM*.
`Cc1nc(-c2ccccn2)nc(SCC(=O)c2ccccc2)c1Cl` gave Shiga toxin inh -14, Pf growth 96h 5.2µM*, CHX counter -2, NS1 function inh -7% and Pf growth 48h 15µM*.
`O=C(Nc1ccc2c(c1)OCO2)c1cc(C2CC2)on1` gave Shiga toxin inh 52*, Pf growth 96h 1%, CHX counter 34*, NS1 function inh -8% and Pf growth 48h 22%.
For CCOc1cc(N2CCOCC2)c(OCC)cc1NC(=O)CSc1ccccc1C(=O)O the results were Pf growth 96h 9.3µM* and Pf growth 48h inconclusive.
`CC(CN1CCCC1)OC(=O)c1ccc(Cl)cc1Cl` (stereo unspecified) gave Shiga toxin inh -2, Pf growth 96h -22%, CHX counter 6, NS1 function inh -17% and Pf growth 48h 0%.
Screening CSc1nsc(SC)c1NC(=O)OCC1CCCO1 (stereo unspecified) returned Shiga toxin inh -23, Pf growth 96h inconclusive, CHX counter -1, NS1 function inh 2% and Pf growth 48h 7%.
`CCCCOCCCn1cnc2c([nH]c3cc(OC)ccc32)c1=O` gave Shiga toxin inh 51, Pf growth 96h 39%, CHX counter -4, NS1 function inh -20% and Pf growth 48h -1%.
Screening CCn1cc(CN2N=C(C)CC2c2ccccc2)c(C)n1 (stereo unspecified) returned Shiga toxin inh -10, Pf growth 96h inconclusive, CHX counter -4, NS1 function inh -8% and Pf growth 48h 15%.
For CNC(=O)COC(=O)c1ccccc1C(=O)c1ccc(Cl)c([N+](=O)[O-])c1 the results were Shiga toxin inh 41, Pf growth 96h -4%, CHX counter 33* and Pf growth 48h inconclusive.
Screening O=C(NCC(O)c1ccccc1)c1cccs1 (stereo unspecified) returned Shiga toxin inh 79*, Pf growth 96h 94%, CHX counter 42*, NS1 function inh 4% and Pf growth 48h 101%.
`CCCOC(=O)/C(C(N)=NCc1ccccc1)=C(\O)OCCC` gave Shiga toxin inh -3, Pf growth 96h -15%, CHX counter -1, NS1 function inh -86% and Pf growth 48h -4%.
`COc1ccc(-c2c(C(C)=O)c(C)n(C)c2C)cc1` gave Shiga toxin inh 6, Pf growth 96h 12µM*, CHX counter -3, NS1 function inh 5% and Pf growth 48h 25%.
CC(=O)N(Cc1cc2ccccc2[nH]c1=O)c1ccc(C)cc1 was read as Shiga toxin inh 8, Pf growth 96h -18%, CHX counter -2, NS1 function inh -32% and Pf growth 48h -4%.
For CC(=O)Nc1ccc(N2CCCCC2)cc1 the results were Shiga toxin inh 24, Pf growth 96h 26%, CHX counter 11, NS1 function inh 3% and Pf growth 48h 14%.
`COCCn1c(SCC(=O)Nc2cccc(OC)c2)nnc1-c1ccccc1` gave Shiga toxin inh -7, Pf growth 96h 2.3µM*, CHX counter -3, NS1 function inh 6% and Pf growth 48h -2%.
`CC(=O)c1c(C)[nH]c(C(=O)CN2C(=O)NC3(CCCCC3)C2=O)c1C` gave Pf growth 96h 63% and Pf growth 48h 43%.
For CCCCN(C(=O)c1ccco1)c1nnc(-c2cc(OC)c(OC)c(OC)c2)s1 the results were Shiga toxin inh -7, CHX counter -4, NS1 function inh -3% and Pf growth 48h 1.9µM*.
For O=C(COc1ccc2c3c(c(=O)oc2c1)CCC3)Nc1ccccn1 the results were Shiga toxin inh 19, Pf growth 96h 189%, CHX counter 20*, NS1 function inh 1% and Pf growth 48h 128%.
Screening O=C(O)C(c1ccccc1)N1C(=O)c2cccc3cccc(c23)C1=O (stereo unspecified) returned Shiga toxin inh -16, Pf growth 96h 1.5µM*, CHX counter 1, NS1 function inh 26% and Pf growth 48h -17%.
`O=C(COC(=O)Cn1cnc2ccccc21)Nc1ccc2c(c1)C(=O)c1ccccc1C2=O` gave Shiga toxin inh 18*, Pf growth 96h 298%, CHX counter 67*, NS1 function inh 10% and Pf growth 48h 154%.
For CCn1ccnc1CNCc1cn(-c2cc(C)ccc2C)nc1-c1ccccc1 the results were Shiga toxin inh -30, Pf growth 96h inconclusive, CHX counter -2, NS1 function inh -3% and Pf growth 48h inconclusive.
`Cc1ccc(CN2CCCC(C(=O)N3CCCC3)C2)cc1` (stereo unspecified) gave Shiga toxin inh 2, Pf growth 96h 36%, CHX counter -4, NS1 function inh -3% and Pf growth 48h 14%.
